# Experimental data as given in PubChem BioAssay (NCATS).
# Inconclusive results are not listed. A call without a number means that no potency is given here. Active and inactive are the calls of the source. Calls come from the whole dose curve; as a rule, active = well fitted inhibition curve with a large enough effect; inconclusive = small, poorly fitted or top-dose-only effect; inactive = flat fitted curve, though single readings scatter.
# Tests used:
# Assay in all cases: qHTS profiling for inhibitors of Plasmodium falciparum proliferation (AID 504749); note: nearly all actives have a fitted effect of over 60% in size
# Conditions in all cases: P. falciparum in erythrocytes, SYBR Green DNA, 72 h; series mostly up to 28.7 µM
# [1] = system: CP256
# In short: (§1)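 Each compound contacts P. falciparum-infected red blood cells for 72 h at 37 C; lysis buffer (Tris, EDTA, saponin, Triton X, SYBR Green I) is added and fluorescence measured next morning; values normalized to controls.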
# [2] = system: CP260
# In short: as §1
# [3] = system: CP262
# In short: as §1
# [4] = system: CP265
# In short: as §1
# [5] = system: CP266
# In short: as §1
# [6] = system: CP268
# In short: as §1
# [7] = system: CP269
# In short: as §1
# [8] = system: CP286
# In short: as §1
# [9] = system: CP291
# In short: as §1
# [10] = system: CP297
# In short: as §1
# [11] = system: CP305
# In short: as §1
# [12] = system: CP315
# In short: as §1
# [13] = system: CP325
# In short: as §1
# [14] = system: CP329
# In short: as §1
# [15] = system: CP335
# In short: as §1
# [16] = system: DFO2036
# In short: as §1
# [17] = system: DIV14
# In short: as §1
# [18] = system: DIV17
# In short: as §1
# [19] = system: DIV30
# In short: as §1
# [20] = system: Dd2
# In short: as §1
# Potency is the fitted concentration of half-maximal effect.
SMILES,Potency [1],Potency [2],Potency [3],Potency [4],Potency [5],Potency [6],Potency [7],Potency [8],Potency [9],Potency [10],Potency [11],Potency [12],Potency [13],Potency [14],Potency [15],Potency [16],Potency [17],Potency [18],Potency [19],Potency [20]
Nc1[nH]c(=O)ncc1F,inactive,inactive,inactive,inactive,inactive,inactive,inactive,inactive,inactive,inactive,inactive,inactive,inactive,inactive,inactive,inactive,inactive,inactive,inactive,inactive
CC1=NN(c2ccccc2)C(=O)C1,inactive,inactive,inactive,inactive,inactive,inactive,inactive,inactive,inactive,inactive,inactive,inactive,inactive,inactive,inactive,inactive,inactive,inactive,inactive,inactive
Nc1nc(N)c2nc(CNc3ccc(C(=O)NC(CCC(=O)O)C(=O)O)cc3)cnc2n1 (stereo unspecified),inactive,inactive,inactive,inactive,inactive,inactive,inactive,inactive,inactive,inactive,inactive,inactive,inactive,inactive,inactive,inactive,inactive,inactive,inactive,inactive
C[C@]12C=CC(=O)C=C1CC[C@@H]1[C@@H]2C(=O)C[C@@]2(C)[C@H]1CC[C@]2(O)C(=O)CO,inactive,inactive,inactive,inactive,inactive,inactive,inactive,inactive,inactive,inactive,inactive,inactive,inactive,inactive,inactive,inactive,inactive,inactive,inactive,inactive
N[C@@H](C(=O)N[C@@H]1C(=O)N2C(C(=O)O)=C(Cl)CS[C@H]12)c1ccccc1,inactive,inactive,inactive,inactive,inactive,inactive,inactive,inactive,inactive,inactive,inactive,inactive,inactive,inactive,inactive,inactive,inactive,inactive,inactive,inactive
COc1cc(NCc2ccc3nc(N)nc(N)c3c2C)cc(OC)c1OC,316 nM (active),158 nM (active),169 nM (active),3160 nM (active),4260 nM (active),953 nM (active),3380 nM (active),178 nM (active),478 nM (active),426 nM (active),601 nM (active),849 nM (active),953 nM (active),379 nM (active),151 nM (active),355 nM (active),169 nM (active),239 nM (active),4780 nM (active),631 nM (active)
NC(N)=NC(N)=NCCc1ccccc1,inactive,inactive,inactive,inactive,inactive,inactive,inactive,inactive,inactive,inactive,inactive,inactive,inactive,inactive,inactive,inactive,inactive,inactive,inactive,inactive
CN(C)c1ccc(C(=C2C=CC(=[N+](C)C)C=C2)c2ccc(N(C)C)cc2)cc1,158 nM (active),224 nM (active),239 nM (active),316 nM (active),601 nM (active),849 nM (active),239 nM (active),178 nM (active),675 nM (active),953 nM (active),338 nM (active),953 nM (active),478 nM (active),601 nM (active),301 nM (active),199 nM (active),478 nM (active),601 nM (active),478 nM (active),158 nM (active)
Cc1nnc(NS(=O)(=O)c2ccc(N)cc2)s1,inactive,inactive,inactive,inactive,inactive,inactive,inactive,inactive,inactive,inactive,inactive,inactive,inactive,inactive,inactive,inactive,inactive,inactive,inactive,inactive
N=C(N)c1ccc(OCCCCCOc2ccc(C(=N)N)cc2)cc1,501 nM (active),2000 nM (active),757 nM (active),2820 nM (active),1690 nM (active),1350 nM (active),536 nM (active),1120 nM (active),1200 nM (active),601 nM (active),536 nM (active),1350 nM (active),1070 nM (active),849 nM (active),1350 nM (active),1000 nM (active),269 nM (active),426 nM (active),1690 nM (active),501 nM (active)
CCOC(=O)[C@H](CCc1ccccc1)N[C@H]1CS[C@H](c2cccs2)CN(CC(=O)O)C1=O,inactive,inactive,inactive,inactive,inactive,inactive,inactive,inactive,inactive,inactive,inactive,inactive,inactive,inactive,inactive,inactive,,inactive,inactive,inactive
CC(C)NCC(O)c1ccc(NS(C)(=O)=O)cc1 (stereo unspecified),inactive,inactive,inactive,inactive,inactive,inactive,inactive,inactive,inactive,inactive,inactive,inactive,inactive,inactive,inactive,inactive,inactive,inactive,inactive,inactive
CCN(C)C(=O)Oc1cccc([C@H](C)N(C)C)c1,inactive,inactive,inactive,inactive,inactive,inactive,inactive,inactive,inactive,inactive,inactive,inactive,inactive,inactive,inactive,inactive,inactive,inactive,inactive,inactive
Nc1ccc(S(=O)(=O)Nc2ccccn2)cc1,inactive,inactive,inactive,inactive,inactive,inactive,inactive,inactive,inactive,inactive,inactive,inactive,inactive,inactive,inactive,inactive,inactive,inactive,inactive,inactive
CCOCC(O)COc1ccc(NC(=O)CC[S+](C)C)cc1 (stereo unspecified),inactive,inactive,inactive,inactive,inactive,inactive,inactive,inactive,inactive,inactive,inactive,inactive,inactive,inactive,inactive,inactive,inactive,inactive,inactive,inactive
C#CCN[C@@H]1CCc2ccccc21,inactive,inactive,inactive,inactive,inactive,inactive,inactive,inactive,inactive,inactive,inactive,inactive,inactive,inactive,inactive,inactive,inactive,inactive,inactive,inactive
CC[C@H](NC(C)C)[C@H](O)c1ccc(O)c2[nH]c(=O)ccc12,inactive,inactive,inactive,inactive,inactive,inactive,inactive,inactive,inactive,inactive,inactive,inactive,inactive,inactive,inactive,inactive,inactive,inactive,,inactive
O=P(O)(O)C(O)(Cc1cccnc1)P(=O)(O)O,inactive,inactive,inactive,inactive,inactive,inactive,inactive,inactive,inactive,inactive,inactive,inactive,inactive,inactive,inactive,inactive,inactive,inactive,,inactive
COc1ncnc(NS(=O)(=O)c2ccc(N)cc2)c1OC,inactive,inactive,inactive,inactive,inactive,inactive,inactive,inactive,inactive,inactive,inactive,inactive,inactive,inactive,inactive,inactive,inactive,inactive,inactive,inactive
Cn1nnc2c(C(N)=O)ncn2c1=O,inactive,inactive,inactive,inactive,inactive,inactive,inactive,inactive,inactive,inactive,inactive,inactive,inactive,inactive,inactive,inactive,,inactive,inactive,inactive
Cc1cccc(Nc2ccncc2S(=O)(=O)NC(=O)NC(C)C)c1,inactive,inactive,inactive,inactive,inactive,inactive,inactive,inactive,inactive,inactive,inactive,inactive,inactive,inactive,inactive,inactive,inactive,inactive,inactive,inactive
O=C(O)c1cc(=O)[nH]c(=O)[nH]1,inactive,inactive,inactive,inactive,inactive,inactive,inactive,inactive,inactive,inactive,inactive,inactive,inactive,inactive,inactive,inactive,inactive,inactive,inactive,inactive
O=NN(CCCl)C(=O)NC1CCCCC1,inactive,inactive,inactive,inactive,inactive,inactive,inactive,inactive,inactive,inactive,inactive,inactive,inactive,inactive,inactive,inactive,inactive,inactive,inactive,inactive
CN(CCOc1ccc(CC2SC(=O)NC2=O)cc1)c1ccccn1 (stereo unspecified),inactive,inactive,inactive,inactive,inactive,inactive,inactive,inactive,inactive,inactive,inactive,inactive,inactive,inactive,inactive,inactive,inactive,inactive,inactive,inactive
CCc1cc(C(N)=S)ccn1,inactive,inactive,inactive,inactive,inactive,inactive,inactive,inactive,inactive,inactive,inactive,inactive,inactive,inactive,inactive,inactive,inactive,inactive,inactive,inactive
